High-throughput results: PubChem, Broad Institute
Wnt act: activators of Wnt/beta-catenin signaling. Wnt/beta-catenin reporter cell assay, activator, plate reader. activation, % at 9.35 µM. 300,000 tested, 1.2% active. AID 743398; in the data active means activation above about 30%, passing the limit was not always enough; inconclusive means no clear call, values can overlap the other calls;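 further: 0% = neutral control wells and 100% = positive control wells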
Ecoli rRNA inh: inhibitors of bacterial rRNA selective over humanized ribosomes; E. coli WT GFP vs humanized-ribosome RFP mutants, fluorescence, 24 h; active compounds read low; DMSO median 0, no signal -100; 350,000 tested, 1.6% active; GFP signal change (wild-type ribosome), % (concentration not given with the values); AID 720706;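 active means significant combined selectivity score with lowered wild-type GFP, culture density cut under 30%, mutant RFP and density less affected; inactive means any of these conditions unmet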
esBAF inh: inhibitors of esBAF chromatin remodeling in mouse ES cells; 350,000 tested, 2% active; AID 602393; Bmi1-luciferase knock-in reporter, 24 h; 100% = twice the neutral-well signal; reporter increase, % at 12.5 µM; in the data active means activation above about 40%; inconclusive means no clear call, values can overlap the other calls;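 further: 0% = median of the plate's neutral control wells and 100% = double that signal; a rise in the Bmi1 reporter signal indicates esBAF inhibition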
AF4-AF9 inh: blocks AF4 peptide binding to human AF9; AlphaScreen, biotin-AF4 peptide binding to FLAG-AF9; 350,000 tested, 0.47% active; P42568; inhibition, % at 10 µM; AID 651704;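 active means every replicate reaching a set inhibition limit, whatever the replicate mean, cut at about 25% in these data; inconclusive means mean inhibition reaches that limit but some replicates miss it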;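 further: 0% = plate neutral control median and 100% = total signal loss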
Target sequence (P42568 whole entry, looked up): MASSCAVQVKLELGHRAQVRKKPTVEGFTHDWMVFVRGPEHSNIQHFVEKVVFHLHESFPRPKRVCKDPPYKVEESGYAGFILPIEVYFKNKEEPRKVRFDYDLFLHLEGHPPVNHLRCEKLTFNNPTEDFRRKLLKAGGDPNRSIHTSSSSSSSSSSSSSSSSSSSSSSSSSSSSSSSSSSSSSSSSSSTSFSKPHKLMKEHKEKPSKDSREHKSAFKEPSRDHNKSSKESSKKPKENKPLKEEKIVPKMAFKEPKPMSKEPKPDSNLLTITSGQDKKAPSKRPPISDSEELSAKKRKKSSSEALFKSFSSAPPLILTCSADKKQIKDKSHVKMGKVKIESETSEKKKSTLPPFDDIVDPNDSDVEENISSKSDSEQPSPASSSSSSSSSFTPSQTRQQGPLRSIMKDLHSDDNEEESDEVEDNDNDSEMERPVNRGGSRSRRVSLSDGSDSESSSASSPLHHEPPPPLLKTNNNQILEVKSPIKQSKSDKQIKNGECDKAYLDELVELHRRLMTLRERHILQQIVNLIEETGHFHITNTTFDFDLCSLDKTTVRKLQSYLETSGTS
MITF TRPM1 HTS: activators of MITF-driven TRPM1 promoter activity in SK-MEL-5 cells. SK-MEL-5 TRPM1-promoter luciferase, 24 h; % of positive control, neutral wells = 0. activation, % at 12.5 µM. 300,000 tested, 0.75% active. AID 588334;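 active means mean activation of at least 80% with every replicate also reaching 80%; inconclusive means mean reaches 80% but some replicate falls short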;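 further: 0% = neutral control wells and 100% = parthenolide positive control wells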
* = called active by the depositor; ? = inconclusive; . = no result shown. Hits are enriched below; roughly 3.7% of the tested compounds scored in any of these assays.

SMILES	Wnt act	Ecoli rRNA inh	esBAF inh	AF4-AF9 inh	MITF TRPM1 HTS
CC(C)(C)c1cc(C(=O)NCc2cc(F)cc3c2OCOC3)n(Cc2ccccc2)n1	0	-2	50*	-1	.
CC(C#N)Sc1nc2ccccc2c(=O)n1-c1ccccc1 (configuration not stated)	-5	-22*	-4	-45	2
O=C(NC1CCCCCCC1)c1ccccc1O	18	.	92*	.	77
CN(C)c1nc(OCCNC(=O)COc2ccc(Cl)cc2Cl)nc(N2CCOCC2)n1	-6	.	2	.	.
C[C@H]1CCCCO[C@@H](CN(C)C(=O)Nc2ccc(F)cc2)[C@@H](C)CN([C@@H](C)CO)C(=O)c2cc(NC(=O)Nc3ccc(C(F)(F)F)cc3)ccc2O1	.	4	-5	-10	.
C/C(=N/NC(=O)c1ccoc1C)C12CC3CC(CC(C3)C1)C2	.	.	57*	.	-6
COCCOC(=O)c1c(NC(=O)CNCc2ccco2)sc(C(N)=O)c1C	1	7	.	0	5
CCOc1ccc(C(=O)NC(C)(C)CC)cc1	2	8	.	-16	1
Oc1ccccc1/C=N/N1CCCCC1	5	4	.	-2	38
COc1ccc(/C=N/N=C2/SCC(=O)N2Cc2ccccc2)cc1	56*	22	.	7	.
Cn1cccc1-c1nc2ccc([N+](=O)[O-])cc2[nH]1	14	-49	?	10	99*
O=c1ncn(-c2cccc(Cl)c2)c2ccccc12	44*	13	.	-3	1
O=C(OCc1cccc(F)c1)c1ccc2c(c1)-c1ccccc1C2=O	-3	.	-1	.	68
CCc1ccc2nc(NC(=O)C3CCN(c4ncnc5sc(C)c(C)c45)CC3)sc2c1	22	6	60*	3	20
O=C(Nc1ccccc1)c1cc(C2CCCCN2S(=O)(=O)c2cccs2)on1 (configuration not stated)	28	-8	82*	3	.
Cc1noc(C)c1COc1ccccc1C(=O)N(C)Cc1ccco1	38*	5	-1	-6	-1
CC(C)CC#Cc1ccc2c(c1)O[C@H](CN(C)CC1CCOCC1)[C@@H](C)CN([C@@H](C)CO)S2(=O)=O	.	-5	-2	5	.
Cn1c(C(=O)O)c(CC(=O)N2CCC(Cc3ccccc3)CC2)c2ccccc21	-1	-26*	.	-4	5
C/C(=N/NC(=O)c1ccccn1)c1ccco1	8	.	-21	.	-4
O=C(COc1cccc2cccnc12)N/N=C/c1ccccc1O	-1	4	.	?	18
COc1ccc(C(=O)Cn2c(Cl)nc3c2c(=O)n(C)c(=O)n3C)cc1	-2	.	-8	1	.
CCCc1[nH]n(-c2nc3ccccc3s2)c(=O)c1C=NCCCN(CC)CC	0	-22*	.	1	18
O=C(O)C(Cc1c[nH]c2ccccc12)N1C(=O)c2ccccc2C1=O (configuration not stated)	43*	11	.	-21	-12
CS(=O)(=O)Nc1cccc(NC(=O)c2cccc3c(-c4ccc(F)c(F)c4)coc23)c1	-1	-11	52*	-1	.
O=C(CCn1cnnn1)Nc1cccc(F)c1	-1	8	.	-1	6
SMILES	Wnt act	Ecoli rRNA inh	esBAF inh	AF4-AF9 inh	MITF TRPM1 HTS
CCc1cccc(C)c1NC(=O)C1CC=CCC1C(=O)O (configuration not stated)	-1	17	-5	0	-3
CCCS(=O)(=O)NC(=O)C1(C)CCN(C(=O)c2ccc(C(=O)OC)cc2)C1 (configuration not stated)	2	5	-3	-1	.
C[C@@H]1CN([C@@H](C)CO)C(=O)Cc2cc(NS(C)(=O)=O)ccc2O[C@H]1CN(C)Cc1ccc2c(c1)OCO2	.	-2	2	0	.
Cc1ccc(Oc2ccc(Oc3ccc(C)cc3)nn2)cc1	.	.	15	.	.
CCOC(=O)Cc1csc(NC(=O)c2cc3ccccc3o2)n1	5	-19*	.	-5	37
O=C(O)CCC(=O)NCc1c(Cl)cccc1Sc1ccc(Cl)cc1	0	-25*	.	-1	.
Cc1cc(-c2nnc(SCC(=O)Nc3ccccc3C)n2N)n[nH]1	-1	6	3	0	7
O=C(O)CCn1c(-c2ccccc2)cc2ccccc21	0	-20	.	-4	8
O=C1CSC(=S)N1N=Cc1cccc(OCc2ccccc2)c1	-3	-10	27	-1	.
C/C(=N\NC(=O)COc1ccccc1-c1ccccc1)c1ccccn1	-1	-49*	-19	6	-83
CC(=O)Nc1ccc(S(=O)(=O)NC2=C(N3CCN(c4ccc(F)cc4)CC3)C(=O)c3ccccc3C2=O)cc1	-1	-8	.	45*	-48
COc1ccc2[nH]cc(C(=O)CN3CCCC(C)(C)C3)c2c1	5	0	13	4	-6
COc1ccc(CC(=O)Nc2c(C(=O)N3CCN(c4ncccn4)CC3)oc3ccccc23)cc1OC	-2	1	-3	0	6
CN(C)S(=O)(=O)c1ccc(C(=O)Nc2cccc(C(=O)N3CCOCC3)c2)cc1	-2	9	-5	-3	-6
Cc1cc(C)c(NC(=O)c2ccc3nccnc3c2)c(C)c1	-3	2	-14	-1	21
COc1ccc(OC)c(NC(=O)CN2C(=O)COc3ccc(S(=O)(=O)N4CCCC4)cc32)c1	0	-3	-5	35*	2
O=C(COC(=O)c1ccco1)Nc1nc2c(F)c(F)c(F)cc2s1	-1	-13	2	1	7
CC(=O)c1sc(N/N=C\c2ccc(Br)cc2)nc1C	14	.	.	.	119*
O=C(NCC(=O)N1CCCC(C(F)(F)F)C1)c1cccs1 (configuration not stated)	5	9	14	33*	19
Cc1ccc(-n2cc(CNCCc3ncc(C)[nH]3)c(-c3ccc(F)cc3)n2)cc1	-1	-50	.	28*	1
CN(Cc1cnn(C)c1)C(=O)c1cc(COc2c(F)cccc2F)on1	.	12	47*	-1	15
Cc1cc(C)nc(NC(=O)/C=C/c2ccc3c(c2)OCO3)c1	44*	.	48*	.	115*
CC(NC(=O)c1ccco1)C(=O)N(C)Cc1ccc(C(F)(F)F)cc1 (configuration not stated)	-2	4	-1	-3	2
Cc1ccc(C)c(OCC(=O)O/N=C(\N)c2cccnc2)c1	7	-7	8	5	24
Cc1ccc(NC(=O)COc2ccc3c(c2)CCC3)nc1	?	3	17	0	94*
SMILES	Wnt act	Ecoli rRNA inh	esBAF inh	AF4-AF9 inh	MITF TRPM1 HTS
CCOC(=O)c1cnn2c(C)cc(-c3ccccc3)nc12	43*	.	.	.	.
Cc1cc(-c2nc3cc(F)ccc3s2)ccc1N	60*	-31	.	-4	8
Cn1nnc2cc(C(=O)Nc3ccc4ccccc4c3)ccc21	56*	6	.	-2	?
CNCC(O)Cn1c(C(F)(F)F)nc2ccccc21 (configuration not stated)	-1	.	1	.	5
COc1ccc(NS(=O)(=O)c2cc(NC(=O)c3ccc(Cl)cc3)ccc2N2CCOCC2)cc1	-9	2	.	1	-23
CC1(c2ccccc2)NC(=O)N(CC#N)C1=O (configuration not stated)	36*	12	.	-3	14
Cc1c(-c2ccc(Br)cc2)[n+](=O)c2c(n1[O-])CCCCC2	36*	10	.	0	.
Cn1c(COc2ccc(Br)cc2)nnc1SC1CCc2ccccc2C1=O (configuration not stated)	-2	.	.	.	-6
O=C(c1cc2ccccc2o1)N1CCCC1	0	9	.	0	10
